Assay results as given in PubChem BioAssay AID1326 (NMMLSC, 2008).
Out of some 190,000 compounds screened, about 130 (0.068%) were called active. The full list was thinned out, with actives kept by preference. A number with no mark means an inactive call. Cut-off read from the data, not from the text of the source: active = inhibition above about 40%; inactive = the rest.

What follows are compounds tested against ATP-dependent translocase ABCB1 (Homo sapiens) (UniProt P08183) (assay: blockers of ABCB1-mediated dye efflux – cell-based, multiplex, flow cytometry, ABCG2 counter-screen, primary screen (AID 1326;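 note: 0% = vehicle and 100% = reference inhibitor; higher value means more JC-1 retained so stronger ABCB1 efflux block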)). Settings: CCRF-Adr cells, JC-1 efflux, at 6.6 µM, hits give high values.
Chain of ATP-dependent translocase ABCB1 (Homo sapiens) (P08183 whole entry, looked up): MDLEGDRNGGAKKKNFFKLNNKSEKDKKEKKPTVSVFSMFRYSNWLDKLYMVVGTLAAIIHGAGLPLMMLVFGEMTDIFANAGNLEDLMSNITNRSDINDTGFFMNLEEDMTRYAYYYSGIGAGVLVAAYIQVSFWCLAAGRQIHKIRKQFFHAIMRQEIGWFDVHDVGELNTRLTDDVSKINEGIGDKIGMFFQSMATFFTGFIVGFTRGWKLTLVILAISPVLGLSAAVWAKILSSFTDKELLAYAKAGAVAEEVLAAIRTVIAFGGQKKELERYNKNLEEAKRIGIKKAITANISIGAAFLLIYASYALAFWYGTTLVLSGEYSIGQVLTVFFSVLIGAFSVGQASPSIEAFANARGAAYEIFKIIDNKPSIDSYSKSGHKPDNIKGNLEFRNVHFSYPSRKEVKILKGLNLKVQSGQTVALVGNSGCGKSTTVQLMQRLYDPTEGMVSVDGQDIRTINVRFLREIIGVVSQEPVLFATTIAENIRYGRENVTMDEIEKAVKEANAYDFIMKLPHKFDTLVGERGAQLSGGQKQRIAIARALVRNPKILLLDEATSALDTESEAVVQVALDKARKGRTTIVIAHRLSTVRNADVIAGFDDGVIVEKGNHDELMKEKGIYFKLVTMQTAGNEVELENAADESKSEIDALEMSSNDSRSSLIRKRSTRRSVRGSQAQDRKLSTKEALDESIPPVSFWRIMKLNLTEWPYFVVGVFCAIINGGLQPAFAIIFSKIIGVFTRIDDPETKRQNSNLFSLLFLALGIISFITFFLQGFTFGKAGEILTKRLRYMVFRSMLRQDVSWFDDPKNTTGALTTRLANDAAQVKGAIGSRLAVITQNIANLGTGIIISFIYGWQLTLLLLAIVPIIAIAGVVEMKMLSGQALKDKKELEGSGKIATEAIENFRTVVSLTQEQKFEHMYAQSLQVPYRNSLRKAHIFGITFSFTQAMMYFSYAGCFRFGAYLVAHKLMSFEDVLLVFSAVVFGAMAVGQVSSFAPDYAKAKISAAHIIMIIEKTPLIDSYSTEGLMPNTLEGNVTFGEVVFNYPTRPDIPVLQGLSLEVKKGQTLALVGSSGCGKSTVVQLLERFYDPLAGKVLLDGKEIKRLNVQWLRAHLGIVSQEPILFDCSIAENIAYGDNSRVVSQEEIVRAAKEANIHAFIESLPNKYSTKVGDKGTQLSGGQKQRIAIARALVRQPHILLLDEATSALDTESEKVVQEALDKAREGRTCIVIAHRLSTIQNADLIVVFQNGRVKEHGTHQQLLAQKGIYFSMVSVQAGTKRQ

Row | Structure (SMILES) | inhibition
1 | COc1ccc(-n2nnnc2SCC(=O)NCc2cccs2)cc1 | 2.4%
2 | COCCNC(=S)N/N=C/c1c(C)[nH]c2ccccc12 | -0.55%
3 | CN(c1ccccc1)S(=O)(=O)c1cc(C(=O)OCC(=O)N2CCN(C(=O)c3ccco3)CC2)ccc1Cl | 0.19%
4 | O=C(COC(=O)c1ccccc1C(=O)N1CCN(c2ccccc2)CC1)NCc1ccccc1 | 1.33%
5 | C=CCn1c(SCC(=O)c2ccc(Br)cc2)nnc1C(C)NC(=O)Cc1ccc(OC)cc1 (configuration not stated) | 1.19%
6 | COc1cccc(OC)c1C(=O)OCC(=O)/C(C#N)=C(\C)N | 0.08%
7 | CNC(=S)N1CCC(NC(=O)C(Cc2ccc(F)cc2)NC(C)=O)CC1 (configuration not stated) | 0.7%
8 | COc1ccc(Cl)cc1NC(=O)C(C)N1CCc2ccccc21 (configuration not stated) | 0.39%
9 | CCN(CC)CCNS(=O)(=O)c1ccc(/C=C/C(=O)O)cc1 | 0.17%
10 | CCC(C(=O)Nc1ccc(C(C)C)cc1)c1ccccc1 (configuration not stated) | 0.19%
11 | O=C(O)c1cccc(NC(=O)c2cc(-c3cccc(Cl)c3)nc3ccccc23)c1 | -0.61%
12 | O=S(=O)(c1ccccc1)c1nc(-c2ccccc2F)oc1NCc1cccnc1 | 5.26%
13 | O=C1N/C(=N\N=C\c2ccco2)SC1Cc1ccc(F)cc1 (configuration not stated) | -0.31%
14 | CCC(=O)/C(=C(/O)c1ccccc1)c1nc2ccccc2[nH]1 | 0.14%
15 | CCOc1ccc2nc(NC(=O)c3cc([N+](=O)[O-])ccc3N3CCOCC3)sc2c1 | -1.41%
16 | CC(=O)Nc1ccc(C(=O)CSc2nc3ccc(C)cc3[nH]2)cc1 | -0.95%
17 | O=S(=O)(Cc1ccccc1)c1nc2ccccc2n1Cc1ccccn1 | 1.49%
18 | COC(=O)CCC(=O)N1CCCC(CO)(Cc2ccccc2)C1 (configuration not stated) | 0.1%
19 | COc1cc(NC(=S)NCc2ccc(S(N)(=O)=O)cc2)cc(OC)c1 | -0.49%
20 | O=C(N/N=C/c1sc(N2CCCCC2)nc1-c1cccs1)c1cccnc1 | -0.08%
21 | Cc1c(Cl)c([N+](=O)[O-])nn1CC(=O)NCC1CCCO1 (configuration not stated) | -0.1%
22 | CCOc1ccc(C(=O)Nc2cccc(SC)c2)cc1 | 0.08%
23 | COC(=O)c1ccc(OCC(O)CN(CCO)CC(O)Cn2ccc3ccccc32)cc1 (configuration not stated) | 0.69%
24 | CC(C)(C)n1ncc2c(=O)n(Cc3ccc(Cl)cc3)cnc21 | 0.59%

Row | Structure (SMILES) | inhibition
25 | CC(=O)c1ccc(NC(=O)C(C)NCc2ccc(Cl)cc2)cc1 (configuration not stated) | 0.85%
26 | C/C(=N\Nc1ncc(Cl)cc1Cl)c1cccs1 | 0.7%
27 | C/C(CC1CC(C)(C)OC1=O)=N/Nc1nc(-c2ccccc2)cs1 (configuration not stated) | -0.4%
28 | CCC(C)(C)NC(=O)C(c1cccc(OC)c1OC)N(CC(C)C)C(=O)CCC(=O)Nc1cc(C)on1 (configuration not stated) | 1.31%
29 | CCOCCCn1c(NN)nc2ccccc2c1=O | 0.54%
30 | c1ccc(CN=C2Nc3ccccc3CS2)nc1 | 0.26%
31 | COc1ccccc1NC(=O)CCSc1nnc(-c2ccc(O)cc2)o1 | 0.42%
32 | Cc1ccc2nc(-c3cccnc3)c(NC3CCCC3)n2c1 | 1.9%
33 | Cc1c(CCOC(=O)c2cc([N+](=O)[O-])ccc2Cl)sc[n+]1CCCCS(=O)(=O)[O-] | 1.17%
34 | Cc1ccc(C)c(NC(=O)CCC(=O)N/N=C2/CC(=O)CC(C)(C)C2)c1 | 0.24%
35 | CCc1ccc(Nc2nnc(SCC(=O)c3ccc4c(c3)NC(=O)CO4)s2)cc1 | -0.13%
36 | Cc1ccc2c(c1)C1CN(C)CCC1N2C(=S)Nc1ccc(Cl)cc1Cl (configuration not stated) | -0.2%
37 | S=c1[nH]nc(NCCc2ccccc2)s1 | -0.12%
38 | COc1cc(C(=S)NCc2ccccc2)cc(Br)c1O | -0.65%
39 | CCN1/C(=C\c2ccc3ccccc3[n+]2CC)Sc2cc(C)ccc21 | 19.6%
40 | COCC(C)n1c(C)cc(C(=O)COc2ccc(C)nc2[N+](=O)[O-])c1C (configuration not stated) | 0%
41 | CCn1c(COc2c(C)cccc2C)nnc1SCc1nc2ccccc2c(=O)[nH]1 | 0.72%
42 | O=c1[nH]c2cccnc2n(CCNc2ncc(C(F)(F)F)cc2Cl)c1=O | 0.11%
43 | Cc1c(CCOC(=O)CC23CC4CC(CC(C)(C4)C2)C3)sc[n+]1Cc1ccc([N+](=O)[O-])cc1 | 53.8% (active)
44 | COc1ccc(C2OCC3(CO2)SC(=O)NC3=O)cc1OC (configuration not stated) | -0.28%
45 | CCC1SC(CC)C(=O)N(CC(=O)NC2CCCCC2)C1=O (configuration not stated) | 0.07%
46 | Cc1ccsc1C1C(C#N)=C(N)OC2=C1C(=O)CC(C)(C)C2 (configuration not stated) | 0.69%
47 | Cc1ccc(C(=O)N/C(=C/c2cccnc2)C(=O)O)cc1 | 0.02%
